PubChem BioAssay (Tox21)
Results filed as inconclusive are left out. Active and inactive are the calls of the source. Unless noted, the call rests on the fitted dose curve; in most records, active means well fitted curve in the direction sought with a large enough effect in the repeat runs; inconclusive means weak or mixed curves; inactive means no such curve, though single readings can be large; an effect the other way counts as inactive or inconclusive.

Columns and labels:
[1] = qHTS assay to identify small molecule antagonists of the thyroid receptor (TR) signaling pathway - cell viability counter screen (AID 743064); further: nearly all actives have a fitted effect of over 50% in size
Outline: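 Rat GH3 pituitary tumor cells stably expressing two TR response elements driving luciferase were plated, rested 4 h, then dosed with library compounds and T3 (1 nM final). After 23.5 h at 37 °C, CellTiter-Fluor was added for 30 min and fluorescence recorded.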

[2] = qHTS assay to identify small molecule antagonists of the thyroid receptor (TR) signaling pathway (AID 743065); further: series mostly up to about 70 µM; nearly all actives have a fitted effect of over 55% in size
Outline: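 Antagonism measured as loss of luciferase signal in GH3 cells stably carrying a TRE-luciferase reporter, co-treated with compound and T3 (1 nM final) for 23.5 h at 37 C. Viability was read in the same well by CellTiter-Fluor.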

[3] = tested on: thyroid hormone receptor (rat, GH3 cells); assay: qHTS assay to identify small molecule agonists of the thyroid receptor (TR) signaling pathway (AID 743066; calls by dose curve)
[4] = biological target: Estrogen receptor (Homo sapiens) (UniProt P03372); assay: qHTS assay to identify small molecule antagonists of the estrogen receptor alpha (ER-alpha) signaling pathway (AID 743069; active means well fitted curve in the direction sought with a large enough effect in the signal ratio in the repeat runs, not every such curve was filed as active; the % refers to the signal ratio)
Chain of Estrogen receptor (Homo sapiens) (P03372 whole entry, looked up): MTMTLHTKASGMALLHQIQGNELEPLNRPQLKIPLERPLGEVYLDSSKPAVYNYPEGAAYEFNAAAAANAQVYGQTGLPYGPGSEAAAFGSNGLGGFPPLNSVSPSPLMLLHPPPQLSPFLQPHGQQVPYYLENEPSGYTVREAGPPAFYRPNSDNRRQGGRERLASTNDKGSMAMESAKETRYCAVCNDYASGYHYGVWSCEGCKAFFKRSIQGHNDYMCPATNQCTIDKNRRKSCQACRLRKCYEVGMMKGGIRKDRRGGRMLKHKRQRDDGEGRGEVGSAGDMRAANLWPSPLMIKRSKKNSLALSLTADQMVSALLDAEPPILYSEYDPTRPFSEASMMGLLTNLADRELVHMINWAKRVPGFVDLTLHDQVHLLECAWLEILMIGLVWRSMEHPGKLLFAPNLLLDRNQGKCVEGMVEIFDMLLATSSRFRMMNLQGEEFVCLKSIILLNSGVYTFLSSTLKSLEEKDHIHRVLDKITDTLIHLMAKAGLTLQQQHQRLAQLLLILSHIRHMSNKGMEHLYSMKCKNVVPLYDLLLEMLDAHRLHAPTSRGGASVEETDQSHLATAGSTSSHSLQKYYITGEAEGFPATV
Outline: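 Antagonist mode: compounds in DMSO were co-added with 17beta-estradiol to ER-alpha-bla HEK293 cells (2% charcoal-stripped serum) and left 18 h at 37C. Reporter inhibition was measured as FRET fluorescence after 2 h LiveBLAzer substrate at room temperature.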

[5] = qHTS assay to identify small molecule antagonists of the estrogen receptor alpha (ER-alpha) signaling pathway - cell viability counter screen (AID 743074; calls by dose curve;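 further: HEK293 cells carrying ER-alpha-UAS-bla reporter stimulated with 17beta-estradiol; nearly all actives have a fitted effect of over 45% in size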)
[6] = biological target: Estrogen receptor (Homo sapiens) (UniProt P03372); assay: qHTS assay to identify small molecule agonists of the estrogen receptor alpha (ER-alpha) signaling pathway (AID 743075; calls by dose curve;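 further: HEK293 GripTite cells with ER-alpha and UAS-driven beta-lactamase reporter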)
[7] = biological target: Estrogen receptor (Homo sapiens) (UniProt P03372); assay: qHTS assay to identify small molecule agonists of the estrogen receptor alpha (ER-alpha) signaling pathway using the BG1 cell line (AID 743079); further: nearly all actives have a fitted effect of over 20% in size
[8] = qHTS assay to identify small molecule antagonists of the estrogen receptor alpha (ER-alpha) signaling pathway using the BG1 cell line (AID 743080; calls by dose curve;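 further: BG1 cells stimulated with 17beta-estradiol alongside compound; series mostly up to about 70 µM; nearly all actives have a fitted effect of over 25% in size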)
Outline: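 BG1Luc4E2, endogenous ER-alpha, 4xERE-luc; 5 d charcoal-stripped FBS, phenol red free; 24 h plating; cpd + 17beta-estradiol 21.5 h, 37 C/5% CO2; CellTiter-Fluor viability 30 min, then ONE-Glo luciferase 30 min RT.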

[9] = qHTS assay to identify small molecule antagonists of the estrogen receptor alpha (ER-alpha) signaling pathway using the BG1 cell line - cell viability counter screen (AID 743081);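 further: compound given together with 17beta-estradiol as the ER stimulus; series mostly up to about 70 µM; nearly all actives have a fitted effect of over 45% in size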
Aromatase (Homo sapiens) = Aromatase (Homo sapiens) (UniProt P11511); assay: qHTS assay to identify aromatase inhibitors (AID 743083); further: series mostly up to about 70 µM; nearly all actives have a fitted effect of over 55% in size
Chain of Aromatase (Homo sapiens) (P11511 whole entry, looked up): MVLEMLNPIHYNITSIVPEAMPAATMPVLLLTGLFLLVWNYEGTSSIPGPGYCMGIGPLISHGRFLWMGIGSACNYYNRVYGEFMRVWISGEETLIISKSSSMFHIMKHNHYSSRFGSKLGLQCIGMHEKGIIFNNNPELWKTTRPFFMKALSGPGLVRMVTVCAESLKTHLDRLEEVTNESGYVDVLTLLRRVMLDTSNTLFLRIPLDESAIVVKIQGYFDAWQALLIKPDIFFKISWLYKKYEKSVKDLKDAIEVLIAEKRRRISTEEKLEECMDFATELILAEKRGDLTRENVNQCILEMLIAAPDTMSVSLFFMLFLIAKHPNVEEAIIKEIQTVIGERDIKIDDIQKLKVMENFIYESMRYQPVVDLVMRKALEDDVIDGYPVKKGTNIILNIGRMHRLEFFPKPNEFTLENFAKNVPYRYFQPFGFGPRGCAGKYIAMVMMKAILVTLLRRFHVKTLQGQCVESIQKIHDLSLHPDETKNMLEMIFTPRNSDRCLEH

[10] = qHTS assay to identify aromatase inhibitors - cell viability counter screen (AID 743084);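 further: cells stimulated with testosterone during compound exposure; nearly all actives have a fitted effect of over 55% in size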
[11] = qHTS assay to identify small molecule that activate the aryl hydrocarbon receptor (AhR) signaling pathway - cell viability counter screen (AID 743086);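 further: HepG2 liver cells carrying the AhR DRE luciferase reporter; series mostly up to about 70 µM; nearly all actives have a fitted effect of over 45% in size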
Outline: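 Cytotoxicity counter screen: CellTiter-Fluor signal (30 min, 37 C) in 4000 HepG2 cells/well carrying the DRE-luciferase reporter, following 24 h compound exposure at 37 C.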

[12] = biological target: Peroxisome proliferator-activated receptor gamma (Homo sapiens) (UniProt P37231); assay: qHTS assay to identify small molecule agonists of the peroxisome proliferator-activated receptor gamma (PPARg) signaling pathway (AID 743094; active means well fitted activation curve with a large enough effect in the signal ratio in the repeat runs, not every such curve was filed as active; the % refers to the signal ratio)
Chain of Peroxisome proliferator-activated receptor gamma (Homo sapiens) (P37231 whole entry, looked up): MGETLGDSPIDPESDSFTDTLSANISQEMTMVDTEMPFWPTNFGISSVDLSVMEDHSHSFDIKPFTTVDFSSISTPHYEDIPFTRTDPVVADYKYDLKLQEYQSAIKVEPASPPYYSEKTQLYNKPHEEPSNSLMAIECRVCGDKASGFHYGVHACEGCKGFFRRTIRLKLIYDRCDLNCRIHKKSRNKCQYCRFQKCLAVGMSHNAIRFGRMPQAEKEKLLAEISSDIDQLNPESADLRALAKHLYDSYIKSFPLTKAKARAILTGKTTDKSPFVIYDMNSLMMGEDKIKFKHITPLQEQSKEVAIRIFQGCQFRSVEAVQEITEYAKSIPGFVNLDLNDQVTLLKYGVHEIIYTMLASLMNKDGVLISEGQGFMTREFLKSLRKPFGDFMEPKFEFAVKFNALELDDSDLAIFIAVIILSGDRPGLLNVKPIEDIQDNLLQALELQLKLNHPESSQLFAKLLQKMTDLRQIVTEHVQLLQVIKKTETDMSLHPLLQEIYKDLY
Outline: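 HEK293H PPARg-bla cells, 5 h settle at 37C/5% CO2; compound (DMSO) 17 h, 37C; B/G FRET substrate 1 h RT; fluorescence intensity read-out. qHTS format.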

[13] = biological target: Peroxisome proliferator-activated receptor gamma (Homo sapiens) (UniProt P37231); assay: qHTS assay to identify small molecule antagonists of the peroxisome proliferator-activated receptor gamma (PPARg) signaling pathway (AID 743191; calls by dose curve; further: series mostly up to about 63 µM; nearly all actives have a fitted effect of over 30% in size)
Outline: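 Beta-lactamase reporter under UAS control in HEK293H PPARg-bla cells; compound treatment 17 h at 37C. Read-out: fluorescence intensity after 1 h room-temperature incubation with LiveBLAzer B/G FRET substrate.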

[14] = qHTS assay for small molecule agonists of the antioxidant response element (ARE) signaling pathway (AID 743202; active means well fitted activation curve with a large enough effect in the signal ratio in the repeat runs, not every such curve was filed as active; the % refers to the signal ratio)
Outline: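 After 16 hours of compound treatment at 37 C, HepG2 cells with a stably integrated ARE-driven beta-lactamase reporter were loaded 2 hours at room temperature with LiveBLAzer B/G FRET substrate and fluorescence intensity measured.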

[15] = qHTS assay for small molecule agonists of the antioxidant response element (ARE) signaling pathway - cell viability counter screen (AID 743203; calls by dose curve; further: nearly all actives have a fitted effect of over 55% in size)
Outline: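 Luminescence read-out (CellTiter-Glo, 30 min at room temperature) measured cell viability in the same wells as the ARE beta-lactamase reporter. HepG2 ARE-bla cells were treated with compounds for 16 hrs at 37C/5% CO2.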

[16] = qHTS assay for small molecule activators of the heat shock response signaling pathway - cell viability counter screen (AID 743209); further: nearly all actives have a fitted effect of over 50% in size
Outline: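 HSE-bla HeLa; 1500 cells/well; overnight 37 C, 5% CO2; compound 5 h 37 C; LiveBLAzer B/G substrate 2.5 h RT; CellTiter-Glo 30 min RT; luminescence.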

[17] = qHTS assay for small molecule activators of the heat shock response signaling pathway (AID 743210; active means well fitted activation curve with a large enough effect in the signal ratio in the repeat runs, with a control signal flat, not every such curve was filed as active; the % refers to the signal ratio; further: series mostly up to about 63 µM)
Outline: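 Compound exposure lasted 5 h at 37 C in HeLa cells carrying a heat-shock-element-driven beta-lactamase reporter. Read-out: fluorescence intensity after 2.5 h room-temperature loading with LiveBLAzer B/G FRET substrate.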

[18] = biological target: Aryl hydrocarbon receptor (Homo sapiens) (UniProt P35869); assay: qHTS assay to identify small molecule that activate the aryl hydrocarbon receptor (AhR) signaling pathway (AID 743085);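 further: HG2L7.5c1 human HepG2 liver cells with stably integrated DRE-driven firefly reporter; series mostly up to about 70 µM; nearly all actives have a fitted effect of over 15% in size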
Chain of Aryl hydrocarbon receptor (Homo sapiens) (P35869 whole entry, looked up): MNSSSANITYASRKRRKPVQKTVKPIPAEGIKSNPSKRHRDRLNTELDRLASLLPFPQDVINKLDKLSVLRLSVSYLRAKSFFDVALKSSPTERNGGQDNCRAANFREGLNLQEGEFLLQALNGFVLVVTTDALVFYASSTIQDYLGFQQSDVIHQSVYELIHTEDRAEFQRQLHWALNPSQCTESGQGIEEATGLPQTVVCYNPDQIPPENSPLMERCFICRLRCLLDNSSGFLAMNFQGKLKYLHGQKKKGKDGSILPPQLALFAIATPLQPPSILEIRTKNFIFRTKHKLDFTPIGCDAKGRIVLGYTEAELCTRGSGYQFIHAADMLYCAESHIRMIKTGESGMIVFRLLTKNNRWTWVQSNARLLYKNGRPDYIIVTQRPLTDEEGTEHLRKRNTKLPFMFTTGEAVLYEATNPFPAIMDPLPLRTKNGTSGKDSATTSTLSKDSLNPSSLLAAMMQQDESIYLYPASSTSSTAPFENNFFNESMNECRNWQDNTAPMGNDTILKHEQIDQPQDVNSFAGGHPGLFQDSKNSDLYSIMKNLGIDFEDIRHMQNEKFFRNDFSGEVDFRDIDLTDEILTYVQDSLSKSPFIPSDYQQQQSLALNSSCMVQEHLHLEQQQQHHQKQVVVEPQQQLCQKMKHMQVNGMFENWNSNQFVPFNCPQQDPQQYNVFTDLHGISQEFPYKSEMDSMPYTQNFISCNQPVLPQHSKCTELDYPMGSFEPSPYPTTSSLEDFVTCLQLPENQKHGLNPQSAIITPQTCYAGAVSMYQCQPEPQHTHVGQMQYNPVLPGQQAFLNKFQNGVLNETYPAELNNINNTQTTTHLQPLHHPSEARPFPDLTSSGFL
Outline: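 Compounds were tested in HepG2 hepatocellular carcinoma cells harbouring a stably integrated luciferase gene under control of 20 DREs. Increased reporter signal after 24 h treatment at 37C was taken as AhR activation.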

[19] = qHTS assay to identify small molecule antagonists of the peroxisome proliferator-activated receptor gamma (PPARg) signaling pathway - cell viability counter screen (AID 743194); further: nearly all actives have a fitted effect of over 55% in size
Outline: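 Viability was measured as CellTiter-Glo luminescence in GeneBLAzer PPARg UAS-bla HEK293H cells. These cells had been exposed 17 h at 37 C to compounds together with rosiglitazone at 50 nM final, with the beta-lactamase readout taken in the same wells.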

Measured: Potency

C=C(C)C(=O)OCCC(C)OC(=O)C(=C)C (centres undefined)
not listed: [18] | [19]
inactive: all other assays above

CCCC(C)C(=O)O (centres undefined)
not listed: [12] | [16]
inactive: all other assays above

CC1=CC(C)C(C=O)C(C)C1 (centres undefined)
not listed: [5] | [12] | [19]
inactive: all other assays above

CC(C)=CCC/C(C)=C/C(=O)O
not listed: [12] | [13] | [19]
inactive: all other assays above

CCCCCC[C@@H](CCC)C(=O)O
not listed: [9] | [13]
inactive: all other assays above

CC(=O)CCc1ccc(O)cc1
not listed: [12] | [18]
inactive: all other assays above

COC(=O)CCCC(=O)O
not listed: [4] | [14]
inactive: all other assays above
